Data reported in PubChem BioAssay AID1345085 (National Center for Advancing Translational Sciences (NCATS), 2018).
Results filed as inconclusive are left out. Activity calls are given as the source filed them. The call rests on the fitted dose curve; in most records, active means well fitted cell-killing curve with a large enough effect; inconclusive means small, poorly fitted or top-dose-only effect, or effect the other way; inactive means no such curve, though single readings can be large or run the other way.

Test system: Hek293T
Test: Confirmatory qHTS for gynecologic anti-cancer compounds from libraries of approved drugs and bioactive compounds; further: nearly all actives have a fitted effect of over 55% in size
Conditions: gynecologic cancer cell panel viability, ATPlite luminescence, 48 h; series mostly up to 57.6 µM
Summary of the method: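 Viability is measured as ATP-dependent luciferase light using ATPlite, read 15 min after reagent addition at room temperature. Compounds, in DMSO, span 57.5 uM down to 0.977 nM over 11 threefold steps for 48 h.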
Potency means the concentration at half of the fitted maximal effect.

Question: With `C=C(C)[C@H]1Cc2c(ccc3c2O[C@@H]2COc4cc(OC)c(OC)cc4[C@@H]2C3=O)O1` as the molecule, how does the Potency read?
Answer: The Potency was 432 nM (active).

Question: Which Potency does the source give for `CCNC(=O)C[C@@H]1N=C(c2ccc(Cl)cc2)c2cc(OC)ccc2-n2c(C)nnc21` here?
Answer: Its Potency is “inactive”.

Question: Which Potency does the source give for `C[C@H]1CCC/C=C/C2C[C@H](O)C[C@H]2[C@H](O)/C=C/C(=O)O1` (stereo partly drawn) here?
Answer: The Potency was 1090 nM (active).
